# Measurements from the supplement of paper PMC10849652.
# The full data set covers some 8,800 targets. This sample favours those with a hit. About 0.5% of all pairs of compound and target were hits. Unmarked numbers belong to inactive results.
# How the values were obtained:
# Assay in all cases: log2 fold change, soluble protein after heating vs DMSO (PISA); higher = thermal stabilisation; K562 lysate, 10 uM; active = over 0.2 and 3.5 SD of the protein, either way, in both replicates (recomputed)
# nilotinib = compound: Cc1cn(-c2cc(NC(=O)c3ccc(C)c(Nc4nccc(-c5cccnc5)n4)c3)cc(C(F)(F)F)c2)cn1 [nilotinib]
# Procedure, shortened: (§1)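 K562 pellets were dounce-homogenised in PBS pH 7.4 with 1 mM MgCl2, and the crude extract at 1 mg/mL protein was treated with 10 μM compound for 30 min. Aliquots were heated for 3 min across 48°C-58°C, pooled, and brought to 0.5% NP-40 at 4°C; soluble protein was the supernatant after 21,000xg for 90 min. Soluble protein was quantified by TMTpro 16plex LC-MS/MS with channel sums equalised, and reported as log2 fold change in thermal stability against DMSO controls, with values from duplicates.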
# [1] = compound: Cc1nc(Nc2n[nH]c3c2CN(C(=O)N[C@H](CN(C)C)c2ccccc2)C3(C)C)c2sccc2n1
# Procedure, shortened: as §1
# dasatinib = compound: Cc1nc(Nc2ncc(C(=O)Nc3c(C)cccc3Cl)s2)cc(N2CCN(CCO)CC2)n1 [dasatinib]
# Procedure, shortened: as §1
# [2] = compound: Cc1ncc(-c2ccnc(Nc3ccc(S(C)(=O)=O)cc3)n2)n1C(C)C
# Procedure, shortened: as §1
# [3] = compound: Cn1cc(-c2ccc3c(c2)CCN3C(=O)Cc2cccc(C(F)(F)F)c2)c2c(N)ncnc21
# Procedure, shortened: as §1
# quisinostat = compound: Cn1cc(CNCC2CCN(c3ncc(C(=O)NO)cn3)CC2)c2ccccc21 [quisinostat]
# Procedure, shortened: as §1
# tipifarnib = compound: Cn1cncc1[C@@](N)(c1ccc(Cl)cc1)c1ccc2c(c1)c(-c1cccc(Cl)c1)cc(=O)n2C [tipifarnib]
# Procedure, shortened: as §1
# [4] = compound: NC(=O)Nc1cc(-c2cccc(F)c2)sc1C(=O)N[C@H]1CCCNC1
# Procedure, shortened: as §1
# [5] = compound: NC(=O)c1cnc(N[C@@H]2CCCC[C@@H]2N)nc1Nc1cccc(-n2nccn2)c1
# Procedure, shortened: as §1
# [6] = compound: NC1(c2ccc(-c3nc4ccn5c(=O)[nH]nc5c4cc3-c3ccccc3)cc2)CCC1
# Procedure, shortened: as §1
# Sequence of UniProt Q6IPR1 (Q6IPR1 whole entry, looked up): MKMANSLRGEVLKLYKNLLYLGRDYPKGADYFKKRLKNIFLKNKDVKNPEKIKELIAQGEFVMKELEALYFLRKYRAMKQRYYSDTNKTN
# Sequence of UniProt Q01844 (Q01844 whole entry, looked up): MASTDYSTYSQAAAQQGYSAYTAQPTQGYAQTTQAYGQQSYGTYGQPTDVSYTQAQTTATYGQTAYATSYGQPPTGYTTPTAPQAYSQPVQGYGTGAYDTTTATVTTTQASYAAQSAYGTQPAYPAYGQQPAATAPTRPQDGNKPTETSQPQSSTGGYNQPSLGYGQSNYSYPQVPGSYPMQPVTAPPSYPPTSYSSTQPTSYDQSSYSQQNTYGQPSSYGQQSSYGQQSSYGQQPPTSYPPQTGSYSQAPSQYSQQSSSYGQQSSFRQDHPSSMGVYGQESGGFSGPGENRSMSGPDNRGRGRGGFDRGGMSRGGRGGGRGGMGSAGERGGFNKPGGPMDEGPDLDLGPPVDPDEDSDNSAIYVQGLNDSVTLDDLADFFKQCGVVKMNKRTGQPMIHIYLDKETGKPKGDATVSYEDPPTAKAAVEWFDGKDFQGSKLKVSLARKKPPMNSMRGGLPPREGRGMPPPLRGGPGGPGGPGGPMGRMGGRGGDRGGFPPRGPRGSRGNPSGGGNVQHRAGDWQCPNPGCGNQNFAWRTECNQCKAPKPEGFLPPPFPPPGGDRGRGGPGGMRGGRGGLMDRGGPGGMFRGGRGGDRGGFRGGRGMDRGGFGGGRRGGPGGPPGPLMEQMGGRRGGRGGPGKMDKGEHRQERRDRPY
# Sequence of UniProt Q9Y5Q0 (Q9Y5Q0 whole entry, looked up): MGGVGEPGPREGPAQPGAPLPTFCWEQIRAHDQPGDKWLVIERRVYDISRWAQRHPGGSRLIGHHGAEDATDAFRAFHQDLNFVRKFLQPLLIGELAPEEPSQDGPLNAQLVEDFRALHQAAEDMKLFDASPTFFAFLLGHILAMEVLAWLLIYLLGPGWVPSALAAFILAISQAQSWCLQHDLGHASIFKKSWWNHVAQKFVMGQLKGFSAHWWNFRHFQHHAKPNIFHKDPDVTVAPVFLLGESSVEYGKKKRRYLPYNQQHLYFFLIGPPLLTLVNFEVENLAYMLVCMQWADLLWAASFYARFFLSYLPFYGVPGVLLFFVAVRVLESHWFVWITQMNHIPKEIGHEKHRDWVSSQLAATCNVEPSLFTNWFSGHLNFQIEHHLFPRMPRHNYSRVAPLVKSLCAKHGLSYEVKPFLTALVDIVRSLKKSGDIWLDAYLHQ
# Sequence of UniProt P62942 (P62942 whole entry, looked up): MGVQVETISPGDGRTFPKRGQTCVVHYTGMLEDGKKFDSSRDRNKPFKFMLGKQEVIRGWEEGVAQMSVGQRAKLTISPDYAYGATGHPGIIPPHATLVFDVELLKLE
# Sequence of UniProt O95571 (O95571 whole entry, looked up): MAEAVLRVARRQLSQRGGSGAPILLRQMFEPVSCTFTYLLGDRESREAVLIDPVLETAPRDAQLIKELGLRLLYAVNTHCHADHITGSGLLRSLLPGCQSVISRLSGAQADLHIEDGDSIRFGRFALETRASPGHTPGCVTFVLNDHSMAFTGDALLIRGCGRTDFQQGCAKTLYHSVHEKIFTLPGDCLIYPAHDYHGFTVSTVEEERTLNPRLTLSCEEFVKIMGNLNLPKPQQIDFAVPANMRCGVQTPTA
# Sequence of UniProt Q9UK97 (Q9UK97 whole entry, looked up): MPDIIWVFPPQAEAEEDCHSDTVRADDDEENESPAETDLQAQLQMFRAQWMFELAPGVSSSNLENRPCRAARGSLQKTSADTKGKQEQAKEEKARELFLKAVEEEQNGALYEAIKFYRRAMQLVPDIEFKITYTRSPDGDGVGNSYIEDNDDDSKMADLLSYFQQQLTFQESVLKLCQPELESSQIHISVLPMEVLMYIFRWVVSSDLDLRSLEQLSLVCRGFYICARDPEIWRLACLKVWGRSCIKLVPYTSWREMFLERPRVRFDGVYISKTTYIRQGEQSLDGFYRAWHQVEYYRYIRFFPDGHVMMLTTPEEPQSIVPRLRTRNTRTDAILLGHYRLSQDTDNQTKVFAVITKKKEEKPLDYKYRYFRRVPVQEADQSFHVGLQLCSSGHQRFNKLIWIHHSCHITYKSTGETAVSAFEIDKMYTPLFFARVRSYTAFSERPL
# Sequence of UniProt O94905 (O94905 whole entry, looked up): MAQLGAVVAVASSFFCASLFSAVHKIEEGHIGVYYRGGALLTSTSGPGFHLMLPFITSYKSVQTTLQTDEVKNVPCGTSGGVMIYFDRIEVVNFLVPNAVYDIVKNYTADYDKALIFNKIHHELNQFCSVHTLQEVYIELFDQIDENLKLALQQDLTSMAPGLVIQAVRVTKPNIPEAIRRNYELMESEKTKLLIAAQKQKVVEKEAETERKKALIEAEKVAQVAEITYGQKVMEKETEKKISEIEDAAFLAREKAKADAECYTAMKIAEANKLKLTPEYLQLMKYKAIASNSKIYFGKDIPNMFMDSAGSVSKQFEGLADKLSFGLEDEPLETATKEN
# Sequence of UniProt Q6PIW4 (Q6PIW4 whole entry, looked up): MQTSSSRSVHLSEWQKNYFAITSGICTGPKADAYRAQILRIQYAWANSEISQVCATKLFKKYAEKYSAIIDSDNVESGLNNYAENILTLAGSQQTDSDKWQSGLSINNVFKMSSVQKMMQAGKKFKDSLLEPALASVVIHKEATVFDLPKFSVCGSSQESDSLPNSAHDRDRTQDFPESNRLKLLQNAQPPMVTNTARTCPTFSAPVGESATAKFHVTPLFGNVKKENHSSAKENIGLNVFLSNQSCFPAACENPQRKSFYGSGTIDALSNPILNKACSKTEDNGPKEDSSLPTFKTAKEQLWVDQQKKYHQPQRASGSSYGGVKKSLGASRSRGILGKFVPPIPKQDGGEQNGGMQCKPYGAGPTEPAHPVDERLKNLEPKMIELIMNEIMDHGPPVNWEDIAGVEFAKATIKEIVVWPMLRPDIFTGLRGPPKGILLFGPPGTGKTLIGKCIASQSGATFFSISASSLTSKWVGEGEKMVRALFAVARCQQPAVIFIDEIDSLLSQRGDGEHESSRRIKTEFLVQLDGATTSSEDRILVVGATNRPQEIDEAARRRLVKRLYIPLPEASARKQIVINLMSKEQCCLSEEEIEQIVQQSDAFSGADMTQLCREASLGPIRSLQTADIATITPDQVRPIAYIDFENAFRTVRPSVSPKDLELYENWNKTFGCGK
# Sequence of UniProt Q9UI10 (Q9UI10 whole entry, looked up): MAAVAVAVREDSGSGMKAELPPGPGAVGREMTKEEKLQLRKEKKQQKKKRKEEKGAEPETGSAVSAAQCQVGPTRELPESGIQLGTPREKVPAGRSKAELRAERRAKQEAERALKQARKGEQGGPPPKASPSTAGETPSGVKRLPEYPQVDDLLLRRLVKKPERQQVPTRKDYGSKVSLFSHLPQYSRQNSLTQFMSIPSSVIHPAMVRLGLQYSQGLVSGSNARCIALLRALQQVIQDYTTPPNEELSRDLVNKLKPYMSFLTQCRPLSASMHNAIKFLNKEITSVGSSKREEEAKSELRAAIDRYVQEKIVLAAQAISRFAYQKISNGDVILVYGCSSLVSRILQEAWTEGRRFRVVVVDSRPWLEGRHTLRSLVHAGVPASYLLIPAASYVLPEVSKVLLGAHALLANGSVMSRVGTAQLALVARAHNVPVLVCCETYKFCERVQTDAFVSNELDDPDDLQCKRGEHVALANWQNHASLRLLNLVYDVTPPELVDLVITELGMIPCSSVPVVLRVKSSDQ
# Sequence of UniProt P11474 (P11474 whole entry, looked up): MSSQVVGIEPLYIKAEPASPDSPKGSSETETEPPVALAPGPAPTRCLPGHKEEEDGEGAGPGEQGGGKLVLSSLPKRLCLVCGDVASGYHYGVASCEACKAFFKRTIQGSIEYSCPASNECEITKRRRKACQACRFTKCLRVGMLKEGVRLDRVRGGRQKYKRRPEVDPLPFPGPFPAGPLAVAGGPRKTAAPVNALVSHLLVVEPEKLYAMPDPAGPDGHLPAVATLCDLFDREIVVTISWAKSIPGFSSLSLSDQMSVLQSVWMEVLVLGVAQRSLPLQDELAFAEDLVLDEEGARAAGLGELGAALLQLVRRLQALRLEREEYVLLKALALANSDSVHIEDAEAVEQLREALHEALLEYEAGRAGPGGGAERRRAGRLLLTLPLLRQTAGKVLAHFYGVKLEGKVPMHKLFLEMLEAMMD
# Sequence of UniProt Q15717 (Q15717 whole entry, looked up): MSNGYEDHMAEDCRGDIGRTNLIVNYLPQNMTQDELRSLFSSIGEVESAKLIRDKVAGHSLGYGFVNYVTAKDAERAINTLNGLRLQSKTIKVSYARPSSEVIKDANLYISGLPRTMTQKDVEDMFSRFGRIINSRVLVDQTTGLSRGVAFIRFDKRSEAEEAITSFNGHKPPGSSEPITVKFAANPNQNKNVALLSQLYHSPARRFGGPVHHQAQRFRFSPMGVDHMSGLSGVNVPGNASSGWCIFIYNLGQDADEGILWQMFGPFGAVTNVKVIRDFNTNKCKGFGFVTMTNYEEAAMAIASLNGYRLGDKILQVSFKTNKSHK
# Sequence of UniProt Q9NPA8 (Q9NPA8 whole entry, looked up): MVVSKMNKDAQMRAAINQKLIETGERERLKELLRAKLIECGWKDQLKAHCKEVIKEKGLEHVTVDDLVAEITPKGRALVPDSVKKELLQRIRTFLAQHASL
# Sequence of UniProt Q56P03 (Q56P03 whole entry, looked up): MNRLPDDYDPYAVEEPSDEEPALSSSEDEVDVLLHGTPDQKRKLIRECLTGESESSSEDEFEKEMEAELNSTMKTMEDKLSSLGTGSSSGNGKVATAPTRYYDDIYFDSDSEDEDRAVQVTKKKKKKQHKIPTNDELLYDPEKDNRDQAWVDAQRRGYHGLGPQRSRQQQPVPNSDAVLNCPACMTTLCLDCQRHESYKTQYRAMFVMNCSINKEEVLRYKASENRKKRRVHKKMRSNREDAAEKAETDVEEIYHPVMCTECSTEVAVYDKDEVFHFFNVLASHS
Target,log2 fold change (nilotinib),log2 fold change [1],log2 fold change (dasatinib),log2 fold change [2],log2 fold change [3],log2 fold change (quisinostat),log2 fold change (tipifarnib),log2 fold change [4],log2 fold change [5],log2 fold change [6]
ETHE1 (UniProt O95571),0.25 (active),-0.124,-0.037,0.095,-0.046,-0.015,-0.181,0.055,0,-0.002
ELAVL1 isoform 2 (UniProt Q15717),-0.035,-0.014,-0.029,-0.009,0.037,-0.079,0.003,0.034,0.008,0.03
ENY2 (UniProt Q9NPA8),-0.054,-0.002,0.045,0.007,0.033,-0.03,0.085,-0.03,-0.022,-0.007
EFCAB14 (UniProt O75071),-0.16,0.016,0.049,0.001,-0.005,-0.001,0.013,0.053,-0.005,0.013
EAPP (UniProt Q56P03),0.039,0.018,0.024,-0.095,-0.001,0.017,0.002,0.021,0.038,-0.045
FASTKD2 (UniProt Q9NYY8),-0.019,-0.006,-0.006,0.016,-0.026,-0.027,-0.02,0.049,0.027,0.015
EIF2B4 isoform 2 (UniProt Q9UI10),-0.002,0.004,-0.022,0.003,0.011,0,0.037,0.074,-0.003,0.002
EXOC1 (UniProt Q9NV70),-0.005,0.013,-0.067,0.013,0.097,0.024,0.005,0.024,0.012,-0.032
FBXO9 (UniProt Q9UK97),-0.076,0.003,0.059,0.02,0.021,-0.045,-0.092,0.177,0.127,0.127
FKBP1A (UniProt P62942),0.023,0.002,-0.005,0.081,-0.103,0.012,0.038,-0.005,0.002,-0.039
ERLIN2 (UniProt O94905),-0.009,0.001,-0.013,-0.019,0.03,0.021,0.012,-0.038,0.012,-0.01
GALK1 isoform 2 (UniProt P51570),0.01,-0.018,-0.024,-0.014,0.03,-0.051,0.002,0.04,-0.033,-0.006
FLAD1 (UniProt Q8NFF5),0.051,-0.026,0.002,0.024,0.019,-0.129,0,0.03,0.017,-0.026
GIGYF2 (UniProt Q6Y7W6),0.004,-0.03,0.006,0.007,0.024,-0.011,-0.09,0.026,0.007,-0.04
ESRRA (UniProt P11474),-0.121,0.016,0.061,0.035,-0.096,-0.038,0.008,0.158,-0.016,0.016
EPHX2 (UniProt P34913),0.097,-0.036,0.005,0.027,0.007,0.02,0.021,-0.036,-0.021,-0.015
FXR2 (UniProt P51116),-0.066,0.032,-0.027,0.003,0.074,0.025,0.015,-0.034,-0.012,-0.003
GAMT (UniProt Q14353),-0.017,0.022,0.03,0.129,-0.025,-0.043,-0.137,0.024,-0.016,-0.002
FADS3 (UniProt Q9Y5Q0),-0.091,0.216,0.102,0.166,-0.061,-0.019,-0.081,-0.008,-0.069,0.07
EBP (UniProt Q15125),0.081,-0.016,-0.05,0.018,-0.137,0.038,-0.03,0.042,-0.006,-0.05
DVL2 (UniProt O14641),-0.03,-0.003,-0.114,0.027,-0.063,-0.13,-0.027,0.102,0.236,-0.097
FCHO1 (UniProt O14526),0.007,-0.02,-0.022,0.035,0.02,0.013,-0.025,0.063,0.006,0.007
EHHADH (UniProt Q08426),-0.048,-0.091,-0.011,0.045,-0.047,-0.072,0.052,-0.003,0.025,0.097
FNBP1L (UniProt Q5T0N5),-0.076,0.03,-0.131,0.007,-0.051,-0.068,-0.016,0.018,-0.004,0.025
FIGNL1 (UniProt Q6PIW4),-0.011,0.037,-0.101,0.054,0.068,-0.08,-0.044,0.035,-0.02,-0.035
FANCI (UniProt Q9NVI1),-0.022,-0.011,-0.069,0.028,0.049,-0.065,0.01,0.061,0.027,-0.027
ETFRF1 (UniProt Q6IPR1),-0.038,0.032,-0.01,-0.02,0.062,0.088,0.117,-0.028,0.071,0.046
GFPT1 (UniProt Q06210),0.003,-0.009,-0.013,0.008,0.002,-0.031,-0.006,0.027,-0.003,-0.025
EWSR1 isoform 5 (UniProt Q01844),-0.766 (active),0.019,0.004,0.036,-0.049,-0.025,0.082,0.013,-0.002,0.024
FMNL1 isoform 3 (UniProt O95466),-0.174,-0.043,-0.13,-0.135,0.009,-0.047,-0.038,-0.051,0.012,-0.042
